Compounds with a hit are over-represented: about 1.2% of the library has one in this group of screens.
S1P2 blocker: human S1P2 receptor antagonists, primary screen, cell-based | inhibition, % at 5 µM | cell-based S1P2 antagonist assay, inhibition at 5 uM | Sphingosine 1-phosphate receptor 2 (Homo sapiens), O95136 | AID 736, 2007 | 0.21% of 97,000 active; in the data active = inhibition above about 45%;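 note: CRE beta-lactamase reporter cells expressing human S1P2 stimulated with S1P; 0% = agonist at EC80 alone and 100% = agonist plus reference antagonist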
GALR2 ag: GALR2 receptor agonists, primary screen, cell-based | 0.48% of 140,000 active | Galanin receptor type 2 (Homo sapiens), O43603 | activation, % (concentration not given with the values) | GALR2-expressing cells, agonist activation read-out; in the data active = activation above about 5%, passing the limit was not always enough;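 note: 0% = vehicle buffer wells and 100% = reference agonist at full effect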
Target sequence (O43603 whole entry, looked up): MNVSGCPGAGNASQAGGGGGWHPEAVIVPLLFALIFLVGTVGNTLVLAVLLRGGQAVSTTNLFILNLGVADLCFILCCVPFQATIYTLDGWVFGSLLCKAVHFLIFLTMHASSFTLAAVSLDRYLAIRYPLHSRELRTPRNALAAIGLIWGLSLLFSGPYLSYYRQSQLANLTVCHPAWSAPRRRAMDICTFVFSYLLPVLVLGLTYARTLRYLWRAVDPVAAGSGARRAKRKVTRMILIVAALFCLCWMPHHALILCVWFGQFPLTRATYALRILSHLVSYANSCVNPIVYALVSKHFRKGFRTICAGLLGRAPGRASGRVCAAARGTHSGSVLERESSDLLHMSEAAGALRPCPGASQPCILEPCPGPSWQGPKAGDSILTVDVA
S1P2 agonist: S1P2 receptor agonists, primary screen, cell-based; S1P2-expressing cell line, agonist reporter read-out; 0.46% of 97,000 active; AID 729, 2007; Sphingosine 1-phosphate receptor 2 (Homo sapiens), O95136; activation, % at 4.5 µM; in the data active = activation above about 16%;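 note: 0% = vehicle low control and 100% = maximal reference agonist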
GALR2 antag: GALR2 antagonists in receptor-expressing cells, primary screen; antagonist mode; inhibition, % at 4 µM; 0.39% of 140,000 active; in the data active = inhibition above about 27%;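 note: cells stimulated with galanin 1-16 at roughly its EC80; 0% = agonist challenge control and 100% = basal control without agonist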
Starred values were filed as active, the others as inactive; / = not tested or not shown.

SMILES	S1P2 blocker	GALR2 ag	S1P2 agonist	GALR2 antag
COc1ccc(C2C=C(c3cccs3)Nc3nc(CCCO)nn32)cc1 (centres undefined)	37	-2	-14	30*
Cc1nc(SCC(=O)Nc2ccc(F)cc2)c2oc3ccccc3c2n1	-18	-3	-4	13
COc1cc(Cn2c(N)c(C#N)c3nc4ccccc4nc32)cc(OC)c1	-35	13*	14	-6
O=C(c1cc(C2CC2)on1)N1CCN(c2ccccc2)CC1	17	-2	-3	-11
Cc1ccc(C2(c3ccc(C)cc3)CC2C(=O)Nc2ccc([N+](=O)[O-])cc2O)cc1 (centres undefined)	7	-3	-7	-7
COCCn1c(SCC(=O)Nc2nc3ccccc3s2)nnc1-c1ccoc1C	-19	-2	16*	6
COc1cc2c(cc1NC(=O)C(c1ccccc1)c1ccccc1)CCCC2	-15	-1	1	-16
O=S(=O)(/N=C(/Nc1ccc(F)cc1F)c1ccccc1)c1ccccc1	/	-2	/	2
S=C1NCN(C2CCCCC2)CN1Cc1ccccc1	/	-1	/	-6
COc1ccc(C(=O)c2sc3nc(-c4ccc(OC)cc4)ccc3c2N)cc1	/	-1	/	6
COc1ccc(C(C)=O)cc1CSc1nc2ccccc2c(=O)n1-c1ccccc1	/	5.0*	/	-13
COc1ccc2[nH]c(=O)c3c(c2c1)OC(C)(C)C=C3	57*	-2	-11	2
COC(=O)c1c2c(nc3ccccc13)CCC2	-6	-2	-3	4
COC(=O)CC1SC(=O)NC1=Nc1cccc(C)c1 (centres undefined)	1	-2	-2	-11
CCOC(=O)c1c(NC(=O)C2CCCN(S(=O)(=O)c3ccc(C)cc3)C2)sc2c1CCCC2 (centres undefined)	/	1	/	-13
CC(=O)Nc1ccc(-c2nnc(SCC(=O)c3ccc4c(c3)Cc3ccccc3-4)n2C)cc1	-9	4.9*	-4	-31
CCN(CC)c1ccc(/C=C(/C#N)c2nc3ccccc3[nH]2)c(OC(C)C)c1	23	-2	8	21
CCCOc1ccc([N+](=O)[O-])c(N)c1	/	-1	/	14
c1ccc(-c2nc3ccccn3c2NCc2ccc3c(c2)OCO3)cc1	6	-2	174*	0
COc1ccccc1OCCn1cc(/C=C(\C#N)C(=O)NCc2ccco2)c2ccccc21	/	-1	/	4
Cc1cc(-c2nnc(SCC(=O)NC3CCCC3)o2)no1	15	-1	70*	1
CCc1cccc(CC)c1N1C(=O)c2cc(N3CCOCC3)c([N+](=O)[O-])cc2C1=O	/	-1	/	-1
CCN(CC)S(=O)(=O)c1ccc(Cl)c(NC(=O)COc2ccccc2[N+](=O)[O-])c1	/	0	/	12
COCCCNC(=O)c1c(N)n(/N=C/c2cccnc2)c2nc3ccccc3nc12	/	2	/	6
C(=N\Nc1nc(Nc2ccccc2)nc(N2CCOCC2)n1)/c1c[nH]c2ccccc12	47*	-2	-8	13
SMILES	S1P2 blocker	GALR2 ag	S1P2 agonist	GALR2 antag
Cc1ccc(Cn2c(=N)c(C(=O)NCc3ccco3)cc3c(=O)n4ccccc4nc32)cc1	-29	6.8*	24*	-4
CCC(C)n1c(NC(=O)c2ccccc2)c(C#N)c2nc3ccccc3nc21 (centres undefined)	-77	34*	56*	2
O=C(CCl)NC(=O)NC12CC3CC(CC(C3)C1)C2	/	-1	/	7
CN1C(=O)/C(=C/c2ccccc2OCc2ccccc2)NC1=S	/	0	/	-10
CCCn1c2ccccc2c2nnc(SC(CC)C(=O)Nc3cc(C)on3)nc21 (centres undefined)	-38	1	30*	-6
CCOc1cc(N2CCOCC2)c(OCC)cc1NC(=O)CN1CCCC1	/	-1	/	-4
CCOC(=O)C1=C(C)Nc2ccccc2N=C1NC(=O)C(CC)c1ccccc1 (centres undefined)	/	0	/	3
Nc1c(N(C(=O)Nc2ccc(Cl)c(Cl)c2)C2CCCC2)c(=O)[nH]c(=O)n1Cc1ccccc1	21	-2	-5	7
CCOC(=O)/C(C#N)=C1\CCCN1CC(N)=S	/	-1	/	-4
Cc1cccc(C)c1OCc1nnc(SCC(=O)Nc2nccs2)n1-c1ccccc1	8	6.5*	0	-7
CS(=O)(=O)N(CC(=O)N/N=C/c1cccs1)c1cccc(Cl)c1Cl	-3	0	-4	3
CCn1c2ccc(Cl)cc2c2nc3ccccc3nc21	-39	0	43*	5
O=S(=O)(C/C(=C/CO)S(=O)(=O)c1ccccc1)c1ccccc1	80*	0	-8	82*
Cn1nc(CC(=O)NCc2ccc(C(F)(F)F)cc2)c2ccccc2c1=O	62*	-3	-4	17
O=C1Nc2ccccc2C12OCC(COc1ccc(Cl)cc1)O2 (centres undefined)	-28	-2	0	-6
COc1ccc(-n2c(NC(=O)c3ccc(Br)o3)c(C#N)c3nc4ccccc4nc32)cc1	-15	5.4*	12	-1
CCN(CC)c1ccc2c(C)c(CN3CCOCC3)c(=O)oc2c1	-20	6.2*	26*	-1
CCOC(=O)c1cc2c(=O)n3ccccc3nc2n(CCOC)c1=NC(=O)C(C)(C)C	10	8.7*	25*	-18
CSc1sc2ccccc2[n+]1CCCS(=O)(=O)[O-]	3	-2	26*	-10
CC(C)(C)NC(=O)CSC(=Nc1ccc(F)cc1)NC#N	-4	-2	24*	-1
CCCCCC(=O)Nc1ccc(N2CCN(C(=O)CCC)CC2)cc1	-2	-1	-4	-1
CCCC(=O)Nc1ccc(N2CCN(C(=O)c3ccccc3C)CC2)cc1	6	-1	-6	33*
Cn1nc(C(=O)NCc2ccc(F)cc2)c2ccccc2c1=O	24	0	-11	10
COc1ccccc1CNC(=O)c1c(N)n(CCCN2CCOCC2)c2nc3ccccc3nc12	-93	28*	58*	-16
Nc1ccc(-c2nc3ccc(-c4nc5ccccc5o4)cc3[nH]2)cc1	-15	6.4*	1	8
SMILES	S1P2 blocker	GALR2 ag	S1P2 agonist	GALR2 antag
CN(C)c1ccc(C2SCCN2C(=O)c2ccc([N+](=O)[O-])cc2)cc1 (centres undefined)	/	-1	/	7
CC(=O)NC1=NN(C(C)=O)C(C)(CCS(=O)(=O)c2ccc(Br)cc2)S1 (centres undefined)	/	6.9*	/	-1
COc1ccccc1NC(=O)CN1CCC(n2c(C)nc3cc(F)ccc32)CC1	-30	4	19*	-16
O=C(N/N=C/C=C/c1ccco1)C(O)c1ccccc1 (centres undefined)	12	-2	-2	11
Cc1nc2cc(NC(=O)N(C)c3ccc4ccccc4c3)ccc2o1	4	5.0*	-2	-35
C#CCNc1nc(CC)nc2c1nnn2Cc1ccccc1F	-30	0	28*	-3
Cc1nc2cc(C(=O)N3CCc4ccccc43)ccc2n1-c1ccc(F)c(F)c1	/	0	/	-6
CC1N=C2c3ccccc3N=C(SCc3cc(=O)n4cc(Cl)ccc4n3)N2C1=O (centres undefined)	-51	1	25*	2

Screening results as filed in PubChem BioAssay.
